Several values for one entry are separate records, joined by “and”; a condition that tells them apart may be missing. Identical values can stand only once. The whole screen tested about 5,500 compounds, of which about 2,000 (36%) were called active. Roughly 18% stayed inconclusive and do not appear here. No stated cut-off is given here; in the data, active means normalized growth mostly below about 0.91 (no sharp cut-off); inconclusive means no clear call, values can overlap the other calls; inactive means mostly above about 0.92. This is one part of the list.
Test: chemical genetic growth profiling, strain panel (AID 1159580);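 further: tested at 20 µM; growth read once vehicle control cultures reached saturation at 30 °C; 1 = growth at the plate median or of vehicle wells; lower values mean less growth of the strain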
Conditions: S. cerevisiae deletion strains, growth OD

Measured: normalized growth

C[n+]1cc2c3c(ccc2c2ccc4cc5c(cc4c21)OCO5)OCO3
active: locus YJR043C, strain POL32, hits give low values 0.0783 | locus YJR075W, strain HOC1, hits give low values 0.0715 and 0.0688 | locus YKL085W, strain MDH1 (second series), hits give low values 0.921 | locus YKL085W, strain MDH1, hits give low values 0.921 | locus YKL160W, strain elf1, hits give low values 0.548 | locus YKL190W, strain CNB1, hits give low values 0.0545 | locus YKR001C, strain vps1, hits give low values 0.0723 | locus YKR026C, strain gcn3, hits give low values 0.843 | locus YKR091W, strain srl3, hits give low values 0.914 | locus YLL001W, strain dnm1, hits give low values 0.639 | locus YLL026W, hits give low values 0.549 | locus YLL041C, strain sdh2, hits give low values 0.778 | locus YLR027C, strain aat2, hits give low values 0.379 | locus YLR039C, strain RIC1, hits give low values 0.101 | locus YLR058C, strain SHM2, hits give low values 0.0596 | locus YLR102C, strain apc9, hits give low values 0.0679 | locus YLR221C, strain rsa3, hits give low values 0.562 | locus YLR258W, strain gsy2, hits give low values 0.502 | locus YLR262C, strain YPT6 (second series), hits give low values 0.827 | locus YLR262C, strain YPT6, hits give low values 0.123 | locus YLR268W, strain sec22, hits give low values 0.0776 | locus YLR320W, strain mms22, hits give low values 0.375 | locus YLR330W, strain CHS5, hits give low values 0.0586 | locus YLR342W, strain FKS1 (second series), hits give low values 0.0743 | locus YLR342W, strain FKS1, hits give low values 0.349 | locus YLR357W, strain rsc2, hits give low values 0.844 | locus YLR370C, strain arc18, hits give low values 0.762 | locus YLR371W, strain rom2, hits give low values 0.0708 | locus YLR418C, strain cdc73, hits give low values 0.107 | locus YML016C, strain PPZ1, hits give low values 0.0598 | locus YML032C, strain rad52, hits give low values 0.0764 | locus YML120C, strain ndi1, hits give low values 0.582 | locus YML124C, strain tub3, hits give low values 0.0684 | locus YMR058W, strain fet3, hits give low values 0.592 | locus YMR078C, strain ctf18, hits give low values 0.0819 | locus YMR125W, strain sto1, hits give low values 0.462 | locus YMR129W, hits give low values 0.779 | locus YMR205C, strain PFK2, hits give low values 0.273 | locus YMR223W, strain ubp8, hits give low values 0.077 | locus YMR307W, strain GAS1, hits give low values 0.145 and 0.0622 | locus YNL067W, strain RPL9B, hits give low values 0.0573 | locus YNL071W, strain lat1, hits give low values 0.0942 | locus YNL175C, strain NOP13, hits give low values 0.0763 | locus YNL197C, strain WHI3, hits give low values 0.0898 | locus YNL209W, strain ssb2, hits give low values 0.623 | locus YNL224C, strain SQS1, hits give low values 0.0906 | locus YNL233W, strain BNI4, hits give low values 0.0657 | locus YNL248C, strain rpa49, hits give low values 0.688 | locus YNL250W, strain rad50, hits give low values 0.839 | locus YNL307C, strain MCK1, hits give low values 0.0755 | locus YNL322C, strain KRE1, hits give low values 0.0622 | locus YNR052C, strain pop2, hits give low values 0.085 | locus YOL006C, strain TOP1, hits give low values 0.135 | locus YOL147C, strain pex11, hits give low values 0.0667 | locus YOR001W, strain rrp6, hits give low values 0.823 | locus YOR061W, strain CKA2, hits give low values 0.0586 | locus YOR069W, strain VPS5, hits give low values 0.0593 | locus YOR070C, strain gyp1, hits give low values 0.413 | locus YOR080W, strain dia2, hits give low values 0.825 | locus YOR083W, strain WHI5 (second series), hits give low values 0.0851 | locus YOR083W, strain WHI5, hits give low values 0.475 | locus YOR106W, strain vam3, hits give low values 0.315 | locus YOR136W, strain idh2, hits give low values 0.0832 | locus YOR144C, strain elg1, hits give low values 0.0651 | locus YOR184W, strain ser1, hits give low values 0.0766 | locus YOR265W, strain rbl2, hits give low values 0.5 | locus YOR270C, strain vph1, hits give low values 0.38 | locus YOR290C, strain snf2, hits give low values 0.412 | locus YOR316C, strain cot1, hits give low values 0.0661 | locus YPL051W, strain arl3, hits give low values 0.512 | locus YPL055C, strain LGE1, hits give low values 0.0742 and 0.092 | locus YPL078C, strain atp4, hits give low values 0.538 | locus YPL106C, strain sse1, hits give low values 0.741 | locus YPL240C, strain hsp82, hits give low values 0.58 | locus YPR119W, strain clb2, hits give low values 0.07 | locus YPR163C, strain tif3, hits give low values 0.0761 | locus YPR167C, strain met16, hits give low values 0.0704 | strain wtn01, hits give low values 0.067
inactive: locus YJR066W, strain TOR1, hits give low values 0.931 | locus YKL009W, strain mrt4, hits give low values 0.922 | locus YKL068W, hits give low values 0.964 | locus YLR113W, strain HOG1, hits give low values 0.951 | locus YLR384C, strain iki3, hits give low values 0.97 | locus YMR231W, strain pep5, hits give low values 0.991 | locus YNL183C, strain NPR1, hits give low values 0.923 | locus YNL271C, strain bni1, hits give low values 0.92 | locus YNL298W, strain CLA4, hits give low values 0.951 | locus YNL322C, strain KRE1 (second series), hits give low values 1 | locus YNR049C, strain mso1, hits give low values 0.964 | locus YOL012C, strain htz1 0.232 | locus YOR231W, strain MKK1, hits give low values 0.96 | locus YPL256C, strain CLN2, hits give low values 0.969 | locus YPR141C, strain kar3, hits give low values 0.971
